Eight molecules from PubChem BioAssay (NCI) can be followed below.

This is part of a sample that, as a whole, favours compounds with a hit. Of some 83,000 tested, about 20% had one in any assay.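 Negative percent growth values reflect cell death: -40 means 40% of the cells present at the start died, and -100 means all died.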 A number with no mark means an inactive call. Calls of active or inactive are those of the source. Rule for the calls: active = growth percent below 10; inactive = the rest.

Some test systems named below: SR leukemia; RPMI-8226 leukemia; OVCAR-8 ovarian; OVCAR-5 ovarian; OVCAR-4 ovarian; SK-OV-3 ovarian; IGROV1 ovarian; OVCAR-3 ovarian; HS 578T breast; NCI/ADR-RES ovarian; T-47D breast; BT-549 breast; MDA-MB-435 melanoma; SW-620 colon; MCF7 breast; HCT-116 colon; HCC-2998 colon; KM12 colon.
Holding throughout (test): NCI-60 one-dose screen, 48 h (100 = growth as untreated, 0 = no growth, -100 = all killed)
Conditions in all cases: 10 µM unless noted

Regarding `O=C(Nc1cccc(C(F)(F)F)c1)c1cc(-c2ccc(F)cc2F)ccc1O`, the growth in the experiment with SR leukemia is 24%; in the experiment with RPMI-8226 leukemia, -10.3% (active); in the experiment on OVCAR-8 ovarian, 11.5%; with OVCAR-5 ovarian, 9.98% (active); with OVCAR-4 ovarian it was 12.4%; with SK-OV-3 ovarian, -0.0407% (active). Besides, the growth with IGROV1 ovarian was 10.4%; in the experiment with OVCAR-3 ovarian it was 9.88% (active); with HS 578T breast, -5.22% (active); with NCI/ADR-RES ovarian it was 4.03% (active); in the experiment with T-47D breast it was 2.56% (active); with BT-549 breast, 1.83% (active). For the same molecule, the growth with MDA-MB-435 melanoma was 4.23% (active); in the experiment with SW-620 colon it was 10.8%; in the experiment with MCF7 breast, 2.4% (active); with HCT-116 colon it was 3.8% (active); with HCC-2998 colon, 15.2%; in the experiment on KM12 colon, 3.77% (active).

Regarding `COc1ccc(COc2ccc(/C=C3\C(=O)Nc4ccccc43)cc2OC)cc1`, the growth was 102% in the experiment on SR leukemia; 104% in the experiment with RPMI-8226 leukemia; 101% in the experiment with OVCAR-8 ovarian; 99.9% in the experiment on OVCAR-5 ovarian; 99.8% in the experiment with OVCAR-4 ovarian; 119% in the experiment with SK-OV-3 ovarian. Also, the growth in the experiment on IGROV1 ovarian is 107%; in the experiment on OVCAR-3 ovarian it was 115%; with HS 578T breast, 105%; in the experiment with NCI/ADR-RES ovarian, 106%; in the experiment with T-47D breast it was 113%; in the experiment on BT-549 breast it was 92.1%. Further, the growth was 106% with MDA-MB-435 melanoma; 99.1% in the experiment with SW-620 colon; 94% in the experiment on MCF7 breast; 108% in the experiment on HCT-116 colon; 102% with HCC-2998 colon; 104% in the experiment on KM12 colon.

Regarding `O=C(CN1CCN(c2cc(=O)[nH]c3ccc(F)cc23)CC1)Nc1ccc(Cl)cc1`, the growth with SR leukemia was 84.3%; in the experiment on RPMI-8226 leukemia, 104%; in the experiment on OVCAR-8 ovarian it was 33.3%; in the experiment with OVCAR-5 ovarian, 86.2%; with OVCAR-4 ovarian, 29.7%; with SK-OV-3 ovarian, 65.1%. In addition, the growth in the experiment with IGROV1 ovarian is 67.1%; in the experiment with OVCAR-3 ovarian it was 60.5%; in the experiment on HS 578T breast, 34.6%; in the experiment with NCI/ADR-RES ovarian, 76%; in the experiment with T-47D breast, 66.3%; in the experiment with BT-549 breast, 47.6%. For the same molecule, the growth with MDA-MB-435 melanoma is 96%; in the experiment on SW-620 colon, 93.8%; in the experiment on MCF7 breast, 58.8%; in the experiment on HCT-116 colon, 57.6%; with HCC-2998 colon, 92.3%; with KM12 colon, 91.6%.

As to `Cc1nn(-c2ccccc2)c2ncnc(N/N=C/c3ccccc3O)c12`, the growth is 11.5% in the experiment with SR leukemia; 20.4% with RPMI-8226 leukemia; 12.2% with OVCAR-8 ovarian; 35.9% with OVCAR-5 ovarian; 28.6% in the experiment with OVCAR-4 ovarian; 10.4% in the experiment with SK-OV-3 ovarian. The growth was 3.8% (active) with IGROV1 ovarian; 29.4% with OVCAR-3 ovarian; 35.6% in the experiment with HS 578T breast; 3.15% (active) with NCI/ADR-RES ovarian; 15.6% in the experiment with T-47D breast; 25.6% in the experiment with BT-549 breast. Besides, the growth is 16.3% with MDA-MB-435 melanoma; 26.2% in the experiment on SW-620 colon; 9.62% (active) with MCF7 breast; 20.9% with HCT-116 colon; 52% in the experiment on HCC-2998 colon; 16.7% in the experiment on KM12 colon.

For `O=C(CSc1nnc(-c2ccc3nc(-c4ccccc4)[nH]c3c2)o1)Nc1ccc(C(=O)/C=C/c2ccccc2)cc1`, the growth with SR leukemia is 111%; with RPMI-8226 leukemia it was 94.3%; in the experiment on OVCAR-8 ovarian it was 100%; in the experiment on OVCAR-5 ovarian, 118%; with OVCAR-4 ovarian, 100%; with SK-OV-3 ovarian it was 109%. Also, the growth with IGROV1 ovarian was 95.8%; in the experiment with OVCAR-3 ovarian, 116%; in the experiment on HS 578T breast, 103%; in the experiment on NCI/ADR-RES ovarian, 105%; with T-47D breast, 98.6%; in the experiment on BT-549 breast, 96.8%. Besides, the growth with MDA-MB-435 melanoma is 101%; in the experiment with SW-620 colon it was 116%; in the experiment with MCF7 breast, 87.6%; in the experiment with HCT-116 colon, 97%; with HCC-2998 colon, 106%; with KM12 colon, 110%.

Take `C#C[C@]1(O)CC[C@H]2[C@@H]3CC=C4c5sc(-c6cccc(O)c6)nc5CC[C@]4(C)[C@H]3CC[C@@]21C`: the growth is 4.31% (active) with SR leukemia; -33% (active) with RPMI-8226 leukemia; 9.55% (active) in the experiment with OVCAR-8 ovarian; -35% (active) in the experiment with OVCAR-5 ovarian; -47.4% (active) in the experiment with OVCAR-4 ovarian; -18.2% (active) in the experiment with SK-OV-3 ovarian. In addition, the growth in the experiment on IGROV1 ovarian was -3.36% (active); in the experiment with OVCAR-3 ovarian, -65.3% (active); in the experiment with HS 578T breast it was -37.7% (active); in the experiment on NCI/ADR-RES ovarian, -12.5% (active); in the experiment on T-47D breast, 1.25% (active); with BT-549 breast it was -22.8% (active). Moreover, the growth with MDA-MB-435 melanoma was -51.4% (active); in the experiment with SW-620 colon it was -52.8% (active); with MCF7 breast, -28% (active); in the experiment on HCT-116 colon, -37.6% (active); in the experiment with HCC-2998 colon, -24.8% (active); in the experiment with KM12 colon, -28.9% (active).

In the case of `Cc1ccc(-c2cc3nc(C(Cl)Cl)nc(-c4cccs4)n3n2)cc1`, the growth with SR leukemia was 108%; in the experiment on RPMI-8226 leukemia, 51.9%; with OVCAR-8 ovarian, 77.5%; with OVCAR-5 ovarian it was 72.4%; in the experiment with OVCAR-4 ovarian it was 71%; with SK-OV-3 ovarian, 86.4%. The growth is 61.7% in the experiment with IGROV1 ovarian; 20.3% in the experiment on OVCAR-3 ovarian; 91% in the experiment with HS 578T breast; 58.3% in the experiment on NCI/ADR-RES ovarian; 87.8% in the experiment with T-47D breast; 97.8% with BT-549 breast. The growth is 77.6% in the experiment on MDA-MB-435 melanoma; 52.5% with SW-620 colon; 59.8% in the experiment with MCF7 breast; 63.5% with HCT-116 colon; 54.1% in the experiment on HCC-2998 colon; 27.1% in the experiment with KM12 colon.

`CCN(CC)c1ccc(NC2=C(Cl)C(=O)c3nc(C)ccc3C2=O)cc1`: the growth is 7.24% (active) with SR leukemia; 2.6% (active) with RPMI-8226 leukemia; -12.2% (active) with OVCAR-8 ovarian; 108% in the experiment on OVCAR-5 ovarian; -97% (active) in the experiment with OVCAR-4 ovarian; 112% in the experiment with SK-OV-3 ovarian. The growth with IGROV1 ovarian was -52.2% (active); in the experiment on OVCAR-3 ovarian, -29.6% (active); with HS 578T breast it was 65.4%; in the experiment on NCI/ADR-RES ovarian it was 51.2%; in the experiment with T-47D breast, -36% (active); in the experiment with BT-549 breast, 132%. The growth in the experiment on MDA-MB-435 melanoma was -76% (active); in the experiment on SW-620 colon it was -29.3% (active); with MCF7 breast it was -38.5% (active); with HCT-116 colon, -63.8% (active); with HCC-2998 colon, 9.75% (active); with KM12 colon, 101%.
